Only some compounds are listed: those with a hit (about 12% of all), similar ones and a draw of the others.
BAZ2B block: qHTS Assay for Inhibitors of BAZ2B; AlphaScreen BAZ2B-H3K14Ac peptide displacement; Bromodomain adjacent to zinc finger domain protein 2B (Homo sapiens), Q9UIF8; actives 4.4% (n = 360,000); Potency, µM (highest dose often 114 µM), most hits filed as inhibitors; further: nearly all actives have a fitted effect of over 60% in size
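AlphaScreen luminescence quantifies BAZ2B engagement of H3K14Ac peptide; the protein and biotinylated peptide are both at 50 nM final, buffer PBS pH 7.4 with 0.01% Tween-20, all steps at room temperature.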
Sfp PPTase inh: qHTS Assay for Inhibitors of Bacillus subtilis Sfp phosphopantetheinyl transferase (PPTase) | 4'-phosphopantetheinyl transferase ffp (Bacillus subtilis), Q9F4F7 | Biochemical Sfp PPTase activity, qHTS | Potency, µM, most hits filed as inhibitors | actives 3.5% (n = 310,000);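 further: the enzyme is Sfp with the accession as filed and its product quenches rhodamine fluorescence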
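Reaction rates are the 30-min fluorescence difference (ex 525, em 598 nm) in wells containing 15 nM Sfp, 5 uM rhodamine-CoA and 12.5 uM BHQ-2-YbbR at pH 7.6 with 10 mM MgCl2.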
G9a inh: qHTS Assay for Inhibitors of Histone Lysine Methyltransferase G9a | G9a H3K9 monomethylation, AlphaScreen, 2 h | Potency, µM (titrated, usually from 102 µM), most hits filed as inhibitors | actives 8.8% (n = 350,000); further: nearly all actives have a fitted effect of over 75% in size
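AlphaScreen detection with an anti-monomethyl H3K9 antibody quantified product after a 2 h room-temperature reaction containing 500 nM biotinylated H3K9 peptide, 20 µM SAM and 20 nM enzyme, which had been preincubated 15 min with compound.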
HP1b chromo inh: HTS for Inhibitors of HP1-beta Chromodomain Interactions with Methylated Histone Tails; actives 0.56% (n = 390,000); Potency, µM (top dose mostly 114 µM), hits mostly inhibitors; Chromobox protein homolog 1 (Homo sapiens), P83916; AID 540317, 2011; AlphaScreen HP1-beta / biotin-H3K9me3 peptide binding; further: nearly all actives have a fitted effect of over 70% in size
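Compound inhibition of the preformed complex between 50 nM HP1-beta and 50 nM biotinylated H3K9me3 peptide was read by AlphaScreen. Buffer was PBS pH 7.4 with 0.01% Tween-20. Incubations ran 30 min at room temperature, with 10 ug/mL donor/acceptor beads.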
L3MBTL1 inh: qHTS Assay for the Inhibitors of L3MBTL1; Lethal(3)malignant brain tumor-like protein 1 (Homo sapiens), Q9Y468; AlphaScreen L3MBTL1–H3K9me1 peptide binding; Potency, µM (series often up to 57.1 µM), actives largely listed as inhibitors; actives 0.66% (n = 230,000); AID 485360, 2010; further: nearly all actives have a fitted effect of over 60% in size
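Displacement of a biotinylated histone H3(1-15) peptide monomethylated at Lys9 (75 nM) from L3MBTL1 (50 nM) was measured by AlphaScreen after a 30 min room-temperature compound incubation; cefsulodin titration served as intraplate control.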
JMJD2A Tudor: qHTS Assay for Inhibitors of JMJD2A-Tudor Domain. AlphaScreen JMJD2A-Tudor / H3K4me3 peptide binding. Potency, µM (titrated, usually from 114 µM), actives largely listed as inhibitors. actives 4.4% (n = 390,000); further: nearly all actives have a fitted effect of over 50% in size
A number is an active result; - = inactive; ? = inconclusive; . = no result shown; [ ] = remark or other dose. The call rests on the fitted dose curve; in most records, active means well fitted curve in the direction sought with a large enough effect; inconclusive means small, poorly fitted or top-dose-only effect, or another doubt; inactive means no such curve, though single readings can be large; an effect the other way counts as inactive or inconclusive.

SMILES | BAZ2B block | Sfp PPTase inh | G9a inh | HP1b chromo inh | L3MBTL1 inh | JMJD2A Tudor
COc1ccc(CNC(=O)Cc2c(C)c3c(cc(C)c4c(C)coc43)oc2=O)cc1 | - | . | - | - | . | -
COC(=O)C1=C(C)Nc2[nH]c(=S)[nH]c(=O)c2C1c1ccc(OC)cc1 (configuration not stated) | ? | 40µM | 8.9µM | - | - | ?
CCC(=O)Nc1nnc(-c2ccccn2)o1 | 28µM | 50µM | 4.5µM | - | - | 5.6µM
CC[C@H](C)[C@H](NC(=O)[C@H](CC(=O)O)NC(=O)[C@H](CC(N)=O)NC(=O)[C@@H](NC(=O)[C@H](CCCNC(=N)N)NC(=O)[C@@H](NC(=O)[C@@H](NC(=O)[C@@H](NC(=O)[C@@H](NC(=O)[C@H](CCCCN)NC(=O)[C@@H](NC(=O)[C@H](CC(C)C)NC(=O)[C@@H](NC(=O)[C@H](CCCCN)NC(=O)[C@@H](NC(=O)[C@H](CC(=O)O)NC(=O)[C@H](CC(=O)O)NC(=O)[C@H](CCC(N)=O)NC(=O)[C@@H](NC(=O)[C@H](CCCCN)NC(=O)[C@H](CCC(N)=O)NC(=O)[C@@H](NC(=O)[C@@H]1CCCN1C(=O)[C@@H](N)C(C)C)[C@@H](C)CC)C(C)C)[C@@H](C)O)[C@@H](C)O)[C@@H](C)CC)[C@@H](C)O)[C@@H](C)CC)C(C)C)[C@@H](C)O)[C@@H](C)CC)C(=O)N[C@@H](CO)C(=O)N[C@@H](Cc1cnc[nH]1)C(=O)N[C@H](C(=O)N[C@@H](CCC(N)=O)C(=O)N[C@@H](CO)C(=O)N[C@H](C(=O)N[C@@H](CO)C(=O)N[C@@H](CO)C(=O)N[C@@H](CCCCN)C(=O)N[C@@H](CCC(N)=O)C(=O)N[C@@H](CCCCN)C(=O)O)C(C)C)[C@@H](C)O | . | - | . | . | . | .
Cc1cc(C(=O)COc2ccccc2C(N)=O)c(C)n1C | . | - | - | - | - | -
O=C(c1csc(Nc2ccccc2Cl)n1)N1CCCC1 | - | 79.4µM | ? | - | ? | -
CCCCn1cc(S(=O)(=O)c2ccc(CC)cc2)c(=O)c2cc(F)c(N3CCOCC3)cc21 | - | . | - | - | . | -
COc1cc(C(=O)NC(=S)Nc2ccccc2N2CCOCC2)cc(OC)c1OC | 40µM | 35µM | 14µM | - | . | ?
O=P1(O)OP(=O)(O)OP(=O)(O)O1.[Al] | . | - | . | . | . | .
O=c1oc2cc(O)ccc2cc1-c1nc(-c2ccc(Cl)c(Cl)c2)cs1 | - | . | - | - | . | -
COc1ccc(C2=C(Nc3ccccc3)c3ccccc3C2=O)cc1 | - | - | - | - | - | -
Cc1ccc(CN(C)C(=O)c2cc(Br)c(Br)s2)o1 | - | 79.4µM | 44.7µM | - | . | -
O=C(Nc1ccc(S(=O)(=O)N2CCCCC2)cc1)c1ccc(=O)[nH]c1 | - | . | 14µM | - | - | -
C/C(CCN1CCCCc2nc(C)c(C)cc21)=N\OC[C@@H](O)[C@@H]1O[C@@H]2OC(C)(C)O[C@@H]2[C@H]1O | . | - | . | . | . | .
Cc1ccc(NC(=O)Cc2c(Cl)cccc2Cl)cc1S(=O)(=O)N(C)C | - | - | - | - | - | -
CCOC(=O)c1c(C)oc2ncnc(Nc3ccc(OC)cc3OC)c12 | - | . | - | - | . | -
Cc1cn2c(=O)c(S(=O)(=O)Nc3ccc(OC(F)(F)F)cc3)c(C)nc2s1 | - | . | - | - | . | -
O=C(CSc1nnnn1-c1ccccc1)N1CCNC1=O | - | - | - | - | . | -
Cc1ccccc1NC(=O)Cn1c(=O)n(CCC(=O)NCc2ccc3c(c2)OCO3)c(=O)c2sccc21 | ? | . | - | - | . | -
COc1ccc(OCC(=O)Nc2nnc(S(=O)(=O)N3CCc4ccccc43)s2)cc1 | - | . | - | - | . | -
CC1=CC(C)(C)[N+](C)=CN1c1ccccc1 | - | - | 6.3µM | - | - | -
CCOc1ccccc1CNC(=O)Cn1nc(C)c2nn(-c3ccc(Cl)cc3)c(C)c2c1=O | - | . | - | - | . | -
COc1ccc(-c2nc3cnc(N4CCNCC4)nc3n(CCc3ccccc3)c2=O)cc1 | . | ? | -[12.7 µM] | . | . | .
CC1(C)Cc2c(c(-c3ccco3)nc3sc4c(NCCN5CCOCC5)ncnc4c23)CO1 | - | - | 18µM | - | - | -
Cc1ccc(CSCC2Nc3ccc(C(=O)N4CCN(c5cccc(C)c5)C(C)C4)cc3NC2=O)cc1 (configuration not stated) | - | 50.1µM | 7.08µM | . | . | .
COc1ccc(N2CC(NC(=O)COc3cccc(C)c3)CC2=O)cc1OC (configuration not stated) | - | . | - | - | . | -
CC(C)(C)C(=O)c1sc2nc(-c3cccs3)cc(C(F)(F)F)c2c1N | - | 22µM | ? | - | - | -
Cc1ccccc1NC(=O)CSc1ccc(-c2cccs2)nn1 | - | . | - | - | . | -
O=C(NCCCn1ccnc1)C(=O)NCC1OCCN1S(=O)(=O)c1ccc2c(c1)OCCO2 (configuration not stated) | 40µM | - | . | - | . | ?

Compound activity as filed in PubChem BioAssay.
